Among the targets are Hsp53 (Homo sapiens, UniProt P04637 1-393); Xlp53 (Xenopus laevis, UniProt Q7T1D0 1-362); Mmp53 (Mus musculus, UniProt P02340 1-390).
Holding throughout (assay): fluorescence anisotropy competition titration; 25 mM sodium phosphate (purification buffer pH 7.2), 225 mM NaCl, 10% v/v glycerol, 5 mM DTT, 0.2 mg/mL BSA, 22 C; low values mean tight binding
What all share (conditions): protein: recombinant; tags: N-terminal 6xHis-lipoyl-TEV tag, cleaved; chain copies: 4; dsDNA, one strand shown

Another test deals with T1, Dmp53 (Drosophila melanogaster, UniProt Q9N6D8 1-385).
T1 sequence: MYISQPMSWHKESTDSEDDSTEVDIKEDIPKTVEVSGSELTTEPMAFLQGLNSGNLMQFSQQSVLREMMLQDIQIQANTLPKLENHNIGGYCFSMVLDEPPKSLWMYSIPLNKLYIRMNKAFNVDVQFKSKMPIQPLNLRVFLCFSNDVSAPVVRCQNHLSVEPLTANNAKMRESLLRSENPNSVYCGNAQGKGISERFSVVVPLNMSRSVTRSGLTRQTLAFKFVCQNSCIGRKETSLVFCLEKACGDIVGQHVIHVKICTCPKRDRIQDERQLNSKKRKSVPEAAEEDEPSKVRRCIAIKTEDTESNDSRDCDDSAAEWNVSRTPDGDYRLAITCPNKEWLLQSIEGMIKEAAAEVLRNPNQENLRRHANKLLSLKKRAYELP

The target in another test is T2, ΔNp63α (Homo sapiens, UniProt Q9H3D4-2 1-586).
T2 sequence: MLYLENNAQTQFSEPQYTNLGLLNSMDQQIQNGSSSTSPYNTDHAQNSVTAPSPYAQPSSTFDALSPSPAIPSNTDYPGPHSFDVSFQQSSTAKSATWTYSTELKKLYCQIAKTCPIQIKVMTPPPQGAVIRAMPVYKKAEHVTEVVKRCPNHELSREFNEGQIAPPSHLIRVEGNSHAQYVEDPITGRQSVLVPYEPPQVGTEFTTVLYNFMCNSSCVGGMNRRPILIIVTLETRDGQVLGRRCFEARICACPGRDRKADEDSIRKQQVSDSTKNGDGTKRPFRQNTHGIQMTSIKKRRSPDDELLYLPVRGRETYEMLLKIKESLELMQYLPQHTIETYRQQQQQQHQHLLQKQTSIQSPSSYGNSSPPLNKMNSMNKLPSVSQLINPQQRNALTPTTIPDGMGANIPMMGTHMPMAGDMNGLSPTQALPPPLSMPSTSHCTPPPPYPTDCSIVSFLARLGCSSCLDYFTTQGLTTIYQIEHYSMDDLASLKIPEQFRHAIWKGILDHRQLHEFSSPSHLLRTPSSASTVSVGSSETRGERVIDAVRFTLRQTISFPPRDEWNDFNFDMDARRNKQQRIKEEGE

The target in the next test is T3, ΔNp63β (Homo sapiens, UniProt Q9H3D4-4 1-461).
T3 sequence: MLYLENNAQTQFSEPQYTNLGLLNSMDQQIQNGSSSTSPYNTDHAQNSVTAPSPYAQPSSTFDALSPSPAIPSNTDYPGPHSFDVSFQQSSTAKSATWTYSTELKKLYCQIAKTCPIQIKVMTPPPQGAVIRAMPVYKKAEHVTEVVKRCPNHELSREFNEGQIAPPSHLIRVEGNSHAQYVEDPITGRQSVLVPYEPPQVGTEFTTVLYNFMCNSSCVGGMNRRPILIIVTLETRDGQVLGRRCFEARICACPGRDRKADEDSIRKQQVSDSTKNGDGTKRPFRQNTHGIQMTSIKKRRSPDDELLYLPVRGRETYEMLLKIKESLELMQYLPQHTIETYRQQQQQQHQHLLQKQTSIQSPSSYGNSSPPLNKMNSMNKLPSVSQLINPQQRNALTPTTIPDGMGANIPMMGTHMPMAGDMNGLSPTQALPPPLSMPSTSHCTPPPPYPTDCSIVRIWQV

For another test, the target named is T4, ΔNp63γ (Homo sapiens, UniProt Q9H3D4-6 1-393).
T4 sequence: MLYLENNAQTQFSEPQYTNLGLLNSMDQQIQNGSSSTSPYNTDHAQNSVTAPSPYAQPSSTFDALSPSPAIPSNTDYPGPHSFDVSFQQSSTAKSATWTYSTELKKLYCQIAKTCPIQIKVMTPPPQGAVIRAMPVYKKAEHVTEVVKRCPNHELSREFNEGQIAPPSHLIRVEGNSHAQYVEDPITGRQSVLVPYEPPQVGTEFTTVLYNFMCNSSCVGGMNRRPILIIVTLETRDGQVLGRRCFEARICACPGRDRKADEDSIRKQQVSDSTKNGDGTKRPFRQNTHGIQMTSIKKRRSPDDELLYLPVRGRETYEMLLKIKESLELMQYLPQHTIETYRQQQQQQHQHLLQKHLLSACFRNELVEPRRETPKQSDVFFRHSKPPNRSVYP

A further test concerns the target T5, ΔNp73β (Homo sapiens, UniProt O15350-9 1-450).
T5 sequence: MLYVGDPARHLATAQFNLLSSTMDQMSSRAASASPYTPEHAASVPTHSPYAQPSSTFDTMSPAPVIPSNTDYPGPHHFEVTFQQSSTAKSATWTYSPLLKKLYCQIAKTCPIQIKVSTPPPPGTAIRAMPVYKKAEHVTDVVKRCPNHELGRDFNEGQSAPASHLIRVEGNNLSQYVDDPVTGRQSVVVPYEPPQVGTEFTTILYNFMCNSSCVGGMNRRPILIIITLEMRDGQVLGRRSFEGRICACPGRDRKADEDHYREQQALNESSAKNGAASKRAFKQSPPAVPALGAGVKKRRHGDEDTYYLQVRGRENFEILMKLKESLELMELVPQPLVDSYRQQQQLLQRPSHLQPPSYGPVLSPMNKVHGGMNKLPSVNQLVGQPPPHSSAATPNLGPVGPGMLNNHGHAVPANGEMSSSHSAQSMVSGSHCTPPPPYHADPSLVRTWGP

A further test concerns the target T6, p73CT (Homo sapiens, UniProt O15350 104-383).
T6 sequence: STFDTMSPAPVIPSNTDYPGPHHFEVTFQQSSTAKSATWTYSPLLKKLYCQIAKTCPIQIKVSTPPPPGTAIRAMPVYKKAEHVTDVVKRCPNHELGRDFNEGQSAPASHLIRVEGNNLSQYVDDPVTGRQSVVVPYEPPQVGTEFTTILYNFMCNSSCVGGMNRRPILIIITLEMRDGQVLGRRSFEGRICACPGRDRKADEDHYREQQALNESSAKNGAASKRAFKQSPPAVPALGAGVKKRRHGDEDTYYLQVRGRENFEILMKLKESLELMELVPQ

In another test the target is T7, Drp53 (Danio rerio, UniProt P79734 1-373).
T7 sequence: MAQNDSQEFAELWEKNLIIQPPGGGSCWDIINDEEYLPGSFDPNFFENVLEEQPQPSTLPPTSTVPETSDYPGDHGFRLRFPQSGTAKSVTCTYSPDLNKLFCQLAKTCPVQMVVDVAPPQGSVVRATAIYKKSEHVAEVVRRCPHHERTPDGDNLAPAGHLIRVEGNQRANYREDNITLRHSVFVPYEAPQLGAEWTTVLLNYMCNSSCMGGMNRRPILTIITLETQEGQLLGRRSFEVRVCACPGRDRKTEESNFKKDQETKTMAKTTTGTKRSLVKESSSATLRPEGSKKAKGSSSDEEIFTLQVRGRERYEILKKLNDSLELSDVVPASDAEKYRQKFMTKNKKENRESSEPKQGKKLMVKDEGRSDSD

Chain of Mmp53 (P02340 whole entry): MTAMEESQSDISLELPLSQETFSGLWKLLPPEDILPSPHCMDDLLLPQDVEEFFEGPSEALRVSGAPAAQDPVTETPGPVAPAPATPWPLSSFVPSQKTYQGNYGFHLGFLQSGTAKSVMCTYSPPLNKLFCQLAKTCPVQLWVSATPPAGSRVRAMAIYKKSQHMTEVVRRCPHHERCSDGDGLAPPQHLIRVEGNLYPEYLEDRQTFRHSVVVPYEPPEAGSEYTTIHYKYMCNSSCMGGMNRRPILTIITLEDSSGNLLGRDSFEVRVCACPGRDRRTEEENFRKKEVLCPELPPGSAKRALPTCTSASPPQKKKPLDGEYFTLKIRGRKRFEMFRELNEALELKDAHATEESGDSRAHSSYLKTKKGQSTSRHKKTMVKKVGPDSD
Chain of Hsp53 (P04637 whole entry): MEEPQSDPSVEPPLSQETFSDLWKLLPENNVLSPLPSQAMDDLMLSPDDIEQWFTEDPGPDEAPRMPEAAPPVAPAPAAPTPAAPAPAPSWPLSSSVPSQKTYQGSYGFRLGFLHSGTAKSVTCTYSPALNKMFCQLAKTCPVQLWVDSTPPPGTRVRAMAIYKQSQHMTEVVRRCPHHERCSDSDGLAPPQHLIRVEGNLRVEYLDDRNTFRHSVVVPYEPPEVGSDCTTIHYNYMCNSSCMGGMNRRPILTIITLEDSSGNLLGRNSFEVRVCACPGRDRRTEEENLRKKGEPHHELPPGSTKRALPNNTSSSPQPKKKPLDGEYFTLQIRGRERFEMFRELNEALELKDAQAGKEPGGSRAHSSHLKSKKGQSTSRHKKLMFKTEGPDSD
Chain of Xlp53 (Q7T1D0 entry or part of it): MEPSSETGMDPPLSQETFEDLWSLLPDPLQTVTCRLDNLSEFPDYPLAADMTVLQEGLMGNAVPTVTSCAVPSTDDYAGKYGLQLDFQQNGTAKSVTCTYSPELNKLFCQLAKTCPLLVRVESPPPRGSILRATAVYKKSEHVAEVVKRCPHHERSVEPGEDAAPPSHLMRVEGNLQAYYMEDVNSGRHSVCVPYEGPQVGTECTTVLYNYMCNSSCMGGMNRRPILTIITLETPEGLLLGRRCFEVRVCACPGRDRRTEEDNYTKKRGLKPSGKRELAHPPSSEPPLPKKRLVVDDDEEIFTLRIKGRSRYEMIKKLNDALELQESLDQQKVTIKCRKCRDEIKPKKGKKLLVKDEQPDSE

For the sequence CGCGGACATGCCCGGACATGTCCCGC, the binding signal amounted to 0.26 delta log10 Kd in the test with Dmp53; 0.03 delta log10 Kd with Hsp53; 0.03 delta log10 Kd with Xlp53; 0.06 delta log10 Kd with ΔNp63α; 0.13 delta log10 Kd with ΔNp63β; 0.12 delta log10 Kd with ΔNp63γ. For the same sequence, the binding signal is 0.03 delta log10 Kd in the test with ΔNp73β and 0.05 delta log10 Kd with p73CT.

As for CGCGGACATGTCGGGACATGTCCCGC, the binding signal with Dmp53 came out at 0.02 delta log10 Kd; in the test with Drp53, 0.19 delta log10 Kd; with Hsp53, 0.27 delta log10 Kd; in the test with Xlp53, 0.22 delta log10 Kd; with ΔNp63α, 0.11 delta log10 Kd; with ΔNp63β it was 0.11 delta log10 Kd. Further, the binding signal with ΔNp63γ amounted to 0.1 delta log10 Kd; in the test with ΔNp73β, 0.17 delta log10 Kd; in the test with Mmp53, 0.24 delta log10 Kd; with p73CT it was 0.17 delta log10 Kd.

As to CGCGGACTTGTCCGGACATGTCCCGC, the binding signal with Dmp53 is 0.36 delta log10 Kd; with Drp53, 0.3 delta log10 Kd; with Hsp53, 0.14 delta log10 Kd; with Xlp53, 0.16 delta log10 Kd; with ΔNp63α, 0.06 delta log10 Kd; with ΔNp63β it was 0.27 delta log10 Kd. Further, the binding signal with ΔNp63γ was 0.41 delta log10 Kd; in the test with ΔNp73β it was 0.36 delta log10 Kd; with Mmp53 it was 0.24 delta log10 Kd; with p73CT it was 0.45 delta log10 Kd.

Regarding CGCGGACATGTTCGGACATGTCCCGC, the binding signal with Dmp53 came to 0.17 delta log10 Kd; with Drp53 it was 0.38 delta log10 Kd; in the test with Hsp53, 0.34 delta log10 Kd; with Xlp53 it was 0.39 delta log10 Kd; with ΔNp63α, 0.17 delta log10 Kd; with ΔNp63β, 0.47 delta log10 Kd. Besides, the binding signal worked out at 0.33 delta log10 Kd in the test with ΔNp63γ, 0.48 delta log10 Kd with ΔNp73β, 0.19 delta log10 Kd with Mmp53 and 0.36 delta log10 Kd with p73CT.

As to CGCGGCCATGTCCGGACATGTCCCGC, the binding signal is 0.75 delta log10 Kd in the test with Dmp53; 0.86 delta log10 Kd with Drp53; 0.66 delta log10 Kd with Hsp53; 0.82 delta log10 Kd in the test with Xlp53; 0.88 delta log10 Kd with ΔNp63β; 0.93 delta log10 Kd in the test with ΔNp63γ. Besides, the binding signal with Mmp53 was 0.46 delta log10 Kd.

For the sequence CGCCGACATGTCCGGACATGTCCCGC, the binding signal with Dmp53 came out at 0.03 delta log10 Kd; with Drp53 it was 0.15 delta log10 Kd; with Hsp53 it was 0.17 delta log10 Kd; with Xlp53, 0.1 delta log10 Kd; with ΔNp63α, 0.04 delta log10 Kd; with ΔNp63β, 0.07 delta log10 Kd. Further, the binding signal with ΔNp63γ was 0.09 delta log10 Kd; with ΔNp73β, 0 delta log10 Kd; with Mmp53, 0.15 delta log10 Kd; with p73CT, 0.06 delta log10 Kd.

Take CGCGCACATGTCCGGACATGTCCCGC: the binding signal was 0.21 delta log10 Kd with Dmp53; 0.41 delta log10 Kd in the test with Drp53; 0.37 delta log10 Kd with Hsp53; 0.27 delta log10 Kd with Xlp53; 0.15 delta log10 Kd in the test with ΔNp63α; 0.36 delta log10 Kd with ΔNp63β. The binding signal is 0.37 delta log10 Kd with ΔNp63γ, 0.44 delta log10 Kd with ΔNp73β, 0.28 delta log10 Kd in the test with Mmp53 and 0.39 delta log10 Kd with p73CT.

Values taken from publication PMC2807882, “Conservation of DNA-binding specificity and oligomerisation properties within the p53 family”.
